Molecules are shown by their SMILES. Screen size: about 69,000 compounds; about 8,600 (12%) showed an effect of 50% or more. This excerpt belongs to a sample that is enriched for strong results.

These results are taken from ChEMBL document CHEMBL4513216, “Probing the Open Global Health Chemical Diversity Library for Multistage-Active Starting Points for Next-Generation Antimalarials” (ACS Infect Dis, 2020).

This assay concerns Plasmodium berghei. Nature of the assay: Screen against P. berghei liver stage (PbLuc), transformed with Luciferase, at 10uM. The note with it: tested at 10 uM. The assay is classed as functional, HepG2.
On to `CSCC(CCO)Nc1cccc(C(F)(F)F)n1` (configuration not stated), for which the INHIBITION worked out at 22.8%.
The value for `CC(C)c1nnc(C2CCN(CC(=O)Nc3cccnc3)CC2)o1` was -39.2%; that for `O=C(C1CC1)N1Cc2[nH]nc(COCc3cccnc3)c2C1` was 11.6%; that for `CC1Cc2ccccc2N1C(=O)Cn1nc(-c2cccs2)cc(N)c1=O` (configuration not stated) was 18.3%.
The value for `Cc1nc(C(=O)N2CCCC(c3cccc(-n4ccnc4)n3)C2)co1` (configuration not stated) was 29.6%; that for `O=C(CCn1ccc2cc(Br)ccc21)NC[C@@H]1CCCN2CCCC[C@H]12` was 49%; that for `O=C1CN(C(=O)C2CCC3(CC2)CNC(=O)c2ccccc2O3)CCN1` (configuration not stated) was 43.6%.
As for `Cc1ccc(C(NCC(=O)N2CCNC(=O)C2)C(F)(F)F)cc1` (configuration not stated), the INHIBITION is on record as 18.3%.
The value for `Cc1cnn(CC2CN(CC(=O)Nc3c(C)nn(C)c3C)CCO2)c1` (configuration not stated) was 26.4%; that for `CCOc1ncccc1NC(=O)N1CCCCCC1` was 22.3%.
With `Cc1noc(C)c1CN(C)C(=O)NC(C)Cc1ccco1` (configuration not stated) the figure was 53.3%; with `Cc1ccc(NCc2cncc3c2CCN(C(=O)C2CC=CC2)C3)nn1`, -25%.
`Cc1noc(C)c1CN(C)c1nccc(C(F)(F)F)n1`: the INHIBITION is recorded as -25.7%.
With `O=C(CC1CC1)N1CC[C@@H]2[C@H](CC1)N(Cc1cccnc1)CCS2(=O)=O` the figure was -35%.
As for `CN(C)c1cc(C2CCCN(C(=O)Cn3cc(Cl)cn3)C2)ccn1` (configuration not stated), the INHIBITION is 2.71%.
On to `O=C(NCCCn1ccnc1)N1CCCC1c1ccncc1` (configuration not stated), for which the INHIBITION was determined as 37%.
Regarding `Cn1ccc2c(C(=O)NCCCN3CCOCC3)cccc21`, the INHIBITION was 22.2%.
The value for `COCc1nn(C(C)C)c2c1CCN(Cc1nccs1)C2` was -11.6%.
With `COc1c(CNCc2nnc3n2CCCCC3)c(C(C)C)nn1C` the figure was 27.9%; with `Cn1cnc(S(=O)(=O)N2CCCC2c2cnccn2)c1` (configuration not stated), 22%.
As for `Oc1cc(C2CCCCN2C2CCCC2)nc(-c2ccncc2)n1` (configuration not stated), the INHIBITION worked out at 16.5%.
Take `CN(C)C(=O)COC[C@@H]1CC[C@H]2[C@H](CCN2c2ncccn2)O1`: the INHIBITION is reported as 0.542%.
The value for `Cc1noc(C(C)N2CCN(c3ncnc4ccccc34)CC2)n1` (configuration not stated) was 51.3%; that for `Cc1noc(C)c1-c1ccc(C2CCCN2C(=O)c2ccncn2)nc1` (configuration not stated) was 61.7%; that for `CCc1nc(C)c(CN2CCOC(CCCC(C)C)C2)[nH]1` (configuration not stated) was 68.9%.
As to `Cc1cc(NC(=O)CC2(Cn3cnnn3)CCCCC2)nn1C`, the INHIBITION is recorded as 39.1%.
With `O=C1N(CC2CC2)CCC12CCN(c1ncccn1)CC2` the figure was -2.6%; with `O=C(Nc1nncs1)N1CCC(CCc2ccc(O)cc2)CC1`, 12.5%.
Turning to `Nc1nc2c(c(NCC(c3cccnc3)N3CCOCC3)n1)CCCC2` (configuration not stated), the INHIBITION turned out to be -21.3%.
With `CC(C)c1noc(C2CC(=O)N(CCN(C)C)C2)n1` (configuration not stated) the figure was 16.5%; with `CC(C)(C)n1ncc2c1NC(=O)CC2c1cccc(O)c1` (configuration not stated), -5.22%; with `O=C(O)CCc1cc2n(n1)CCCN(C(=O)c1cc3ccccc3s1)C2`, 67.9%.
With `CCN(C)CC(=O)N1CCCC(c2nnc(CN3CCOCC3)n2C)C1` (configuration not stated) the figure was 55.7%; with `CCNc1ncc(C)c(-c2cnn(C)c2)n1`, 27.6%; with `CCC1c2ccsc2CCN1C(=O)NCCc1ccccn1` (configuration not stated), 0%.
The value for `CS(=O)(=O)NCCCNc1ccc(C(F)(F)F)cc1C#N` was 72.6%; that for `Cc1ccc(Oc2cc(F)ccc2O[C@@H]2CCC[C@@H](N)[C@H]2O)cc1` was 94.1%.
Turning to `COCCNC(=O)N1CCSC2(CCCCC2)C1`, the INHIBITION was 52.6%.
The value for `N#CC1(C(=O)N2CCCN(c3nccs3)CC2)CCCC1` was 7.305%; that for `CSCCC(C)NC(=O)N1CCSC(C)(C)C1` (configuration not stated) was 14.9%; that for `CC(C)N1CCC(CC(=O)NC(C(=O)O)c2cc(F)ccc2F)CC1` (configuration not stated) was 52.1%.
With `CC(C)(C)C(=O)N1CCCC1c1nccnc1Cl` (configuration not stated) the figure was -7.66%; with `CCOCC1CN(C(=O)c2cccs2)Cc2cnn(CC3CC3)c21` (configuration not stated), 14.6%; with `CNC(=O)NCC1CCC2(CCN(C(=O)c3cccnc3)CC2)CO1` (configuration not stated), 41.2%.
The value for `CN1CC[C@@H]2[C@@H](CO[C@H]2CNC(=O)c2nccn2C)C1` was -17.7%; that for `CC(C)[C@H]1CN(c2cnccn2)C[C@@H]1NC(=O)C1(C#N)CCOCC1` was 49.5%.
On to `c1ccc2sc(CN3CCOC(Cn4cccn4)C3)nc2c1` (configuration not stated), for which the INHIBITION was determined as 72.4%.
The value for `CC1=Nc2c(c(=O)[nH]n2C(C)C)C(c2ccc3c(c2)OCCO3)S1` (configuration not stated) was -14.1%.
The value for `CC(=O)N1CCC2(CCCN(Cc3ccc(Cl)c(C(F)(F)F)c3)C2)C1` (configuration not stated) was 59.7%.
With `COc1nccnc1N1CCC2(CCCN(C(C)C)C2=O)C1` (configuration not stated) the figure was -9.17%; with `CN(C)C(=O)N1CCN(C(=O)c2ccc(Cl)c(Cl)c2)C(C)(C)C1`, 14.1%; with `COCC(c1cccc(C(F)(F)F)c1)N(C)C(=O)c1ccco1` (configuration not stated), 48.45%.
As to `O=C1NCCCC12CCN(c1nc3c(c(C(F)(F)F)n1)CCCC3)C2` (configuration not stated), the INHIBITION worked out at 80.7%.
The value for `Cc1occc1C(=O)N1CCC2(CC1)CC(OCc1ccccn1)CO2` (configuration not stated) was 31.1%; that for `CCC(=O)N1CCN(c2ncnc3cc4c(cc23)OCCO4)CC1` was 41.6%; that for `O=C(NC1(c2nccs2)CCCC1)c1[nH]nc(C2CC2)c1Cl` was 56.6%.
In the case of `CN(C)CCN1C[C@@H]2CN(S(=O)(=O)c3cccs3)C[C@@H]2C1=O`, the INHIBITION came out at -9.74%.
With `COCCC(=O)N1C[C@H]2CCC[C@@]2(COC)C1` the figure was 24.6%; with `Cc1ccc(C(=O)N2C[C@H](OCc3cccnc3)[C@H]3COC[C@H]32)cn1`, 25.3%.
The value for `CS(=O)(=O)NC1CCN(C(=O)NCc2cccnc2)CC1` was 59%; that for `Cc1nc(NC2CCCCC2)cc(C2CCCNC2)n1` (configuration not stated) was 28.3%; that for `Cc1nc(C)c(C(C)NCc2cnc(N3CCOCC3)nc2)s1` (configuration not stated) was 43.5%.
With `Cc1ccc(N2CC[C@H](OCC3CC3)[C@@H]2Cc2ccncc2)nn1` the figure was 27.5%; with `N#Cc1cc2c(nc1SCc1cc(O)nc(O)n1)CCCCC2`, 66.4%.
Take `O=C(NC1CCN(c2ncccn2)CC1)c1cc2c([nH]c1=O)CCC2`: the INHIBITION is reported as -46.5%.
Consider `O=c1c(NCCNCCO)c(N2CCN(c3ccc(F)cc3)CC2)c1=O`, for which the INHIBITION is given as 23%.
With `CNC(=O)C1CN(c2ncccn2)CCN1Cc1ccccc1` (configuration not stated) the figure was 19.3%; with `CN(CC(=O)Nc1nncs1)CC1CCCN1c1cccnn1` (configuration not stated), 3.77%; with `CCOCC(=O)N(C)Cc1nc(C(F)(F)F)cs1`, 9.52%.
With `Cc1nccn1CCN(C)C(=O)c1cn(-c2ccccc2)nn1` the figure was -32.6%; with `O=C(c1ccnnc1)N1CC[C@H]2[C@H]1CCN2S(=O)(=O)C1CC1`, 63.1%; with `CC1CN(C)c2ccccc2N(C(=O)c2c[nH]c(C(C)C)n2)C1` (configuration not stated), 29.6%.
The value for `CCOCc1ccccc1NC(=O)NC1CCN(c2ccccc2)C1` (configuration not stated) was 36.2%; that for `Cc1cc2ccccc2n1CCC(=O)NCCCc1nnc(N)s1` was 0.426%; that for `Cc1cc(CN2CCN(CC(O)c3cccc(F)c3)CC2)no1` (configuration not stated) was -17.6%.
Consider `COCc1ccc(CNCc2c(C)nn(C)c2N(C)C)cc1`, for which the INHIBITION was 33.7%.
The value for `CCC(Nc1nccc(C2CCCC2)n1)c1ccccn1` (configuration not stated) was 22.5%; that for `CCC(OC)C(=O)NCC1CCN(c2cnn(C)c(=O)c2)CC1` (configuration not stated) was -0.275%.
With `CC(C)(C)c1cc(=O)n2c(n1)SCC(C(=O)NCc1ccccn1)C2` (configuration not stated) the figure was 29.1%.
The value for `COc1cnc(N2CCN(C)CC2)nc1-c1ccnn1C` was 20.8%; that for `O=C(NCCCn1cncn1)N1CCCCCC1` was 20.45%.
For the compound `CCCC(=O)N1CCC(c2cc3n(n2)[C@@H](C(F)(F)F)C[C@@H](C)N3)CC1`, the INHIBITION was found to be 36.4%.
With `Cc1noc(C)c1CN(C)CC(=O)Nc1ccnn1C(C)C1CC1` (configuration not stated) the figure was -72.5%.
The value for `CC(=O)N1CCCN(c2cc(C3CN(C)CCO3)nc(C)n2)CC1` (configuration not stated) was 36.4%; that for `CC(C)CC(=O)N1CCCC2(CC(C(=O)Nc3ccccc3)=NO2)C1` (configuration not stated) was 3.58%; that for `Cc1cnn(CC2CCCCN2C(=O)c2ccc3nncn3c2)c1` (configuration not stated) was 35.9%.
The value for `C[C@@H]1CN(Cc2nc(Cc3ccccc3F)no2)C[C@H](C)O1` was 3.93%.
Regarding `COc1cccc2c1OCC(C(=O)NCCc1nnc(N)s1)C2` (configuration not stated), the INHIBITION is reported as 43.4%.
The value for `Cc1cc(-c2nn3c(C4CC4)nnc3s2)on1` was -6.47%; that for `CC(=O)N1CCC2(CCN(C(=O)c3ccc(C)c(C(F)(F)F)c3)CC2)C1` was 16.5%.
The value for `CN1CCN(c2ccc(NS(=O)(=O)c3ccc(Cl)s3)cc2C(=O)O)CC1` was -12.6%; that for `COCCNc1cc(-c2ccccc2CCN)c2cc[nH]c2n1` was 25.8%; that for `Cc1cc(CN2CCC(O)(Cn3ccc4ncccc43)CC2)c(C)s1` was 23.2%.
The value for `N#Cc1ccccc1C(=O)Nc1cccc(CN2CCC(CO)CC2)c1` was -43.1%; that for `Cc1nccn1-c1cccc(N2CCC(OCC3CCCCO3)CC2)n1` (configuration not stated) was 95.9%.
For the compound `OC(CNCc1ccccc1C(F)(F)F)c1ccccc1` (configuration not stated), the INHIBITION is listed as 1.98%.
The value for `O=S(=O)(NCc1cccnc1OC1CCCC1)N1CCOCC1` was 16.3%.
For the compound `COCCN(C)c1ccc(NCc2ccsc2)nc1`, the INHIBITION is 80.8%.
With `COc1ccc(CCN2CCCC(CN(C)Cc3[nH]cnc3C)C2)cc1` (configuration not stated) the figure was 16.3%.
For `CN(Cc1ccccc1F)C(C(N)=O)c1ccccc1` (configuration not stated), the INHIBITION is recorded as 50.8%.
With `CNc1ncccc1CN1CCN(c2cc(NC3CC3)nc(N)n2)CC1` the figure was 5.11%; with `c1cncc(OC[C@@H]2CCC[C@@]23CNCCO3)c1`, -2.27%.
Regarding `FC1(F)CCN(Cc2ccncc2)CC12CCN(c1cccnc1)C2` (configuration not stated), the INHIBITION amounted to 91.9%.
The value for `CN(C(=O)c1cccnc1)C1CCCN(CCc2ccccc2)C1` (configuration not stated) was 42.2%.
On to `CNCc1cc(F)ccc1Oc1ccc(F)cc1`, for which the INHIBITION is recorded as 29.3%.
Consider `COc1ccc(C(NC(=O)NCc2nnc3n2CCC3)C2CC2)cc1` (configuration not stated), for which the INHIBITION came out at 50.4%.
The value for `O=C(NCc1ccco1)[C@@]12CCO[C@@H]1CCN(Cc1ccccn1)C2` was -34.7%.
The value for `CCn1cc(NC(=O)CN2CCC(Oc3ccccc3C)CC2)c(C)n1` was -0.275%; that for `CC(Cn1cnc2cn(C)nc2c1=O)Oc1cccnc1` (configuration not stated) was 52.6%.
The value for `COCCC1COC2(CCN(C(=O)c3ccncc3)CC2)C1` (configuration not stated) was 74.2%.
On to `CCCC(=O)N1CCC(c2nn(C)c(=O)n2-c2ccccc2)CC1`, for which the INHIBITION is listed as 28.7%.
The value for `O=C(c1cccnc1O)N1CCN(CCc2cccs2)CC1` was 20.45%.
`CC1CCN(CCCNC(=O)Nc2cc3c(cc2Br)OCCO3)CC1`: the INHIBITION was 63.3%.
Take `COC1CCN(C(=O)NCC(N)=O)CC(=O)N(C)c2ccccc21` (configuration not stated): the INHIBITION was 16.2%.
Take `O=C(O)c1cc(S(=O)(=O)Nc2cccc3c2OCCO3)ccc1F`: the INHIBITION amounted to 45.7%.
In the case of `CCS(=O)(=O)N1CCCn2nnc(Cn3cccc3)c2C1`, the INHIBITION was found to be 36.5%.
For `O=C1CCC(C(=O)N2CCOC(Cc3ccc(F)cc3)C2)=NN1` (configuration not stated), the INHIBITION is recorded as -11.6%.
